In PubChem BioAssay (Tox21):
Records with an inconclusive call do not appear. Activity calls are given as the source filed them. Unless noted, calls come from the whole dose curve; as a rule, active = well fitted curve in the direction sought with a large enough effect in the repeat runs; inconclusive = weak or mixed curves; inactive = no such curve, though single readings can be large; an effect the other way counts as inactive or inconclusive.

Tests used:
[1] = qHTS assay to identify small molecule agonists of the hypoxia (HIF-1) signaling pathway - cell viability counter screen (AID 1224844; calls by dose curve; note: nearly all actives have a fitted effect of over 50% in size)
Method in brief: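 Cytotoxicity was measured in parallel with the HRE-driven beta-lactamase readout: after 17 hrs of compound exposure at 37C, HRE-bla ME-180 cells received CellTiter-Glo and luminescence was recorded 30 min later.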

[2] = qHTS assay to identify small molecule agonists of H2AX (AID 1224845; active = well fitted activation curve with a large enough effect in the signal ratio in the repeat runs, not every such curve was filed as active; the % refers to the signal ratio)
Method in brief: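 Wild-type CHO-K1 cells plated overnight, then exposed 3 hr at 37C to compounds at 15 concentrations (0.76% DMSO). Lysed, then HTRF anti-pH2AX(S139)-cryptate/anti-H2AX-d2 detection after 24 hr at room temperature; emissions 665 and 620 nm.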

[3] = qHTS assay to identify small molecule agonists of the hypoxia (HIF-1) signaling pathway (AID 1224846; active = well fitted activation curve with a large enough effect in the signal ratio in the repeat runs, not every such curve was filed as active; the % refers to the signal ratio)
Method in brief: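 Compounds from the Tox21 10K library, dissolved in DMSO, are tested for induction of a hypoxia response element–controlled beta-lactamase reporter in ME-180 cells. Exposure lasts 17 hrs at 37C after a 5 hr settling period, followed by CCF4-AM FRET substrate.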

[4] = qHTS assay to identify small molecule agonists of H2AX - cell viability counter screen (AID 1224847; calls by dose curve; note: nearly all actives have a fitted effect of over 30% in size; note: potency is the fitted concentration of half-maximal effect; for activity change, negative = cytotoxicity: top concentration of the series differs between compounds)
Method in brief: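 CHO-K1 wt, 1000 cells/well, o/n 37C; cpds 15 conc, 3 h 37C, 0.76% DMSO; CellTiter-Glo, 30 min RT, luminescence.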

[5] = qHTS RealTime-Glo MT Cell Viability Assay in HepG2 cells - 24 hour (AID 1224867); note: nearly all actives have a fitted effect of over 50% in size
Method in brief: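 HepG2 cells were seeded at 600 cells/well together with NanoLuc luciferase and a cell-permeant prosubstrate, preincubated 5 h at 37 C/5% CO2, then pin-dosed with compounds in DMSO. Nonlytic luminescence from viable cells was read at each time point.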

[6] = qHTS RealTime-Glo MT Cell Viability Assay in HEK293 cells - 32 hour (AID 1224868); note: nearly all actives have a fitted effect of over 50% in size; note: potency is the fitted concentration of half-maximal effect; for activity change, negative = cytotoxic: top concentration of the series differs between compounds
Method in brief: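 HEK293 cells were seeded at 600 cells/well together with NanoLuc luciferase and cell-permeant prosubstrate, preincubated 5 h at 37 C/5% CO2, then given compound in DMSO by pintool. Luminescence from viable-cell prosubstrate reduction was read repeatedly over 40 h.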

[7] = A CellTox Green Cytotoxicity Assay to monitor cytotoxicity in HEK293 cells - 0 hour (AID 1224869); note: nearly all actives have a fitted effect of over 50% in size
Method in brief: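 Cells (HEK293, 600/well) and dye reagent are dispensed together. After 5 h at 37 C, 23 nL compound is pinned in. Plates stay at 37 C for 40 h with fluorescence read at 0h, 8h, 16h, 24h, 32h and 40h.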

[8] = qHTS RealTime-Glo MT Cell Viability Assay in HepG2 cells - 40 hour (AID 1224870); note: nearly all actives have a fitted effect of over 50% in size
Method in brief: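 HepG2 cells mixed with RealTime-Glo MT reagents (NanoLuc plus cell-permeant prosubstrate) were seeded at 600 cells/well, incubated 5 h at 37 C/5% CO2, then pinned with compounds in DMSO; nonlytic luminescence tracked viability during 40 h treatment.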

[9] = qHTS assay to identify small molecule antagonists of the estrogen related receptor (ERR) signaling pathway from Tox21 library (AID 1224848); note: nearly all actives have a fitted effect of over 50% in size; note: potency is the fitted concentration of half-maximal effect
Method in brief: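 Tox21 10K compounds in DMSO tested for ERR pathway antagonism in NTP's ERR cell line; 18 h, 37 C exposure; ONE-Glo luminescence.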

[10] = qHTS assay to identify small molecule agonists of the estrogen related receptor (ERR) signaling pathway from Tox21 library (AID 1224849; calls by dose curve; note: nearly all actives have a fitted effect of over 15% in size); conditions: ERR reporter cell line, ONE-Glo luciferase, 18 h; at 92.4 µM (top of the series) unless noted
Method in brief: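 Cells carrying the ERR reporter were plated and allowed to settle for 6 h, exposed to library compounds for 18 h at 37 C, then lysed with ONE-Glo and luminescence measured.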
% is set by controls: 0 for no effect and ±100 for the full control effect.

CN(C)CCc1c[nH]c2ccccc12
inactive: Potency [1] | Potency [2] | Potency [3] | Potency [4] | Potency [5] | Potency [6] | Potency [7] | Potency [8]

COCCC#N
inactive: Potency [1] | Potency [2] | Potency [3] | Potency [4] | Potency [5] | Potency [6] | Potency [7] | Potency [8]

CCO/N=C(\CC)C1=C(O)CC(c2c(C)cc(C)cc2C)CC1=O (centres undefined)
inactive: Potency [1] | Potency [2] | Potency [3] | Potency [4] | Potency [5] | Potency [7] | Potency [8]

CCCCN(CCCC)C(=S)S
inactive: Potency [1] | Potency [2] | Potency [3] | Potency [9] | activity change, positive = activation [10] -4.56% | Potency [5] | Potency [6] | Potency [7] | Potency [8]

CSC(=O)c1c(C(F)F)nc(C(F)(F)F)c(C(=O)SC)c1CC(C)C
inactive: Potency [1] | Potency [2] | Potency [3] | Potency [4] | Potency [5] | Potency [6] | Potency [7] | Potency [8]

COc1ccc2c3c1O[C@H]1[C@H](O)CC[C@H]4[C@@H](C2)N(C)CC[C@@]341
inactive: Potency [1] | Potency [2] | Potency [3] | Potency [4] | Potency [5] | Potency [6] | Potency [7] | Potency [8]

S=C=Nc1ccccc1
inactive: Potency [1] | Potency [2] | Potency [3] | Potency [4] | Potency [5] | Potency [6] | Potency [7] | Potency [8]

CC1CCCC1
inactive: Potency [1] | Potency [2] | Potency [3] | Potency [4] | Potency [5] | Potency [6] | Potency [7] | Potency [8]

Clc1c(Cl)c(Cl)c(Cl)c(Cl)c1Cl
inactive: activity change, negative = cytotoxicity [1] 4.74% [at 6.97 µM] | activation (H2AX phosphorylation) [2] -0.165% [at 14 µM] | activation [3] -0.723% [at 7.01 µM] | activity change, negative = cytotoxicity [4] -1.8% [at 14 µM] | activity change, negative = cytotoxicity [5] -0.564% [at 6.97 µM] | activity change, negative = cytotoxic [6] 0.699% [at 6.97 µM] | activity change, negative = cytotoxic [8] 0.985% [at 6.97 µM]

CCN(CC)C(=O)N[C@@H]1C=C2c3cccc4[nH]cc(c34)C[C@@H]2N(C)C1
inactive: Potency [1] | Potency [2] | Potency [3] | Potency [4] | Potency [5] | Potency [6] | Potency [7] | Potency [8]

CNC(=O)Oc1cc(C)cc(C(C)C)c1
inactive: Potency [1] | Potency [2] | Potency [3] | Potency [9] | activity change, positive = activation [10] 10.3% | Potency [5] | Potency [6] | Potency [7] | Potency [8]

CC1CN1 (centres undefined)
inactive: Potency [1] | Potency [2] | Potency [3] | Potency [4] | Potency [5] | Potency [6] | Potency [7] | Potency [8]

CN1C2CCC(C)(C)C1CC(OC(=O)C(O)(c1cccs1)c1cccs1)C2 (centres undefined)
inactive: Potency [1] | Potency [2] | Potency [3] | Potency [4] | Potency [5] | Potency [6] | Potency [8]

CN
inactive: Potency [1] | Potency [2] | Potency [3] | Potency [4] | Potency [5] | Potency [7] | Potency [8]

CC(=O)O.CC(=O)O.CC(=O)O.CC(=O)O.CC(=O)O.CC(=O)O.CC(=O)O.O.O.[Cr].[Cr].[Cr]
inactive: Potency [1] | Potency [2] | Potency [3] | Potency [4] | Potency [5] | Potency [6] | Potency [7] | Potency [8]

CC(=O)[O-].CC(=O)[O-].CC(=O)[O-].[Cr+3]
inactive: Potency [1] | Potency [2] | Potency [3] | Potency [4] | Potency [5] | Potency [6] | Potency [8]

CCCC[N+]1(C)CCCC1 (tested in a mixture with another compound)
inactive: Potency [1] | Potency [2] | Potency [3] | Potency [4] | Potency [5] | Potency [6] | Potency [8]

O=[N+]([O-])c1ccc(Cl)c(Cl)c1Cl
inactive: Potency [1] | Potency [2] | Potency [3] | Potency [9] | activity change, positive = activation [10] -11% | Potency [5] | Potency [6] | Potency [7] | Potency [8]

CCN(CC)CCc1c[nH]c2ccccc12
inactive: Potency [1] | Potency [2] | Potency [3] | Potency [4] | Potency [5] | Potency [6] | Potency [7] | Potency [8]

CCC(C)Nc1c([N+](=O)[O-])cc(C(C)(C)C)cc1[N+](=O)[O-] (centres undefined)
inactive: Potency [1] | Potency [2] | Potency [3] | Potency [9] | activity change, positive = activation [10] 11.9% | Potency [5] | Potency [6] | Potency [8]

ClC(Cl)C(Cl)(Cl)Cl
inactive: Potency [1] | Potency [2] | Potency [3] | Potency [4] | Potency [5] | Potency [6] | Potency [7] | Potency [8]

CCC1COC(Cn2cncn2)(c2ccc(Cl)cc2Cl)O1 (centres undefined)
inactive: Potency [1] | Potency [2] | Potency [3] | activity change, positive = activation [10] -57.5% | Potency [5] | Potency [7] | Potency [8]
active: Potency [9] 61.1 µM

NC1CCC(CC2CCC(N)CC2)CC1 (centres undefined)
inactive: Potency [1] | Potency [2] | Potency [3] | Potency [4] | Potency [5] | Potency [7] | Potency [8]

N#CSCc1ccccc1
inactive: Potency [1] | Potency [2] | Potency [3] | Potency [4] | Potency [5] | Potency [6] | Potency [8]

CC(C)=CCN1CC[C@@]2(C)c3cc(O)ccc3C[C@@H]1[C@@H]2C
inactive: Potency [1] | Potency [2] | Potency [3] | Potency [4] | Potency [5] | Potency [7]

FC(F)C(F)(F)OCC(Cn1cncn1)c1ccc(Cl)cc1Cl (centres undefined)
inactive: Potency [1] | Potency [2] | Potency [3]
active: Potency [4] 112 µM | Potency [6] 21.7 µM

COc1ccc(Cc2nccc3cc(OC)c(OC)cc23)cc1OC
active: Potency [6] 5.35 µM
inactive: Potency [1] | Potency [2] | Potency [3] | Potency [4] | Potency [8]

CNC(C)(C)Cc1ccccc1
inactive: Potency [1] | Potency [2] | Potency [3] | Potency [4] | Potency [5] | Potency [6] | Potency [7] | Potency [8]

CCn1cc[n+](C)c1 (tested in a mixture with another compound)
inactive: Potency [1] | Potency [2] | Potency [3] | Potency [4] | Potency [5] | Potency [6] | Potency [8]
